HP1b chromo inh – HP1-beta chromodomain-methylated histone interaction inhibition; P83916; AlphaScreen HP1-beta / biotin-H3K9me3 peptide binding; Potency, µM (top dose mostly 114 µM), usual class: inhibitors; hit rate 0.56% among 390,000; AID 540317; further: nearly all actives have a fitted effect of over 70% in size
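AlphaScreen: HP1-beta (50 nM) preformed 30 min with biotin-H3(1-18)K9me3 peptide (50 nM) in PBS pH 7.4, 0.01% Tween-20. Compound added for 30 min at RT, then streptavidin donor/nickel chelate acceptor beads (10 ug/mL) for 30 min.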
PLK1 PBD inh – blocks phosphopeptide binding to human PLK1 polo-box domain | P53350 | Plk1 PBD binding of FITC phosphopeptide, fluorescence polarization | Potency, µM, hits mostly inhibitors | hit rate 2.8% among 360,000 | AID 720504; further: series mostly up to about 57 µM; nearly all actives have a fitted effect of over 65% in size
12-LOX inh – ALOX12 (human) lipoxygenase inhibition | P18054 | hit rate 1.1% among 580,000 | Potency, µM (doses to about 108 µM), most hits filed as inhibitors | purified 12hLO, xylenol orange hydroperoxide absorbance
Target sequence (P18054 whole entry, looked up): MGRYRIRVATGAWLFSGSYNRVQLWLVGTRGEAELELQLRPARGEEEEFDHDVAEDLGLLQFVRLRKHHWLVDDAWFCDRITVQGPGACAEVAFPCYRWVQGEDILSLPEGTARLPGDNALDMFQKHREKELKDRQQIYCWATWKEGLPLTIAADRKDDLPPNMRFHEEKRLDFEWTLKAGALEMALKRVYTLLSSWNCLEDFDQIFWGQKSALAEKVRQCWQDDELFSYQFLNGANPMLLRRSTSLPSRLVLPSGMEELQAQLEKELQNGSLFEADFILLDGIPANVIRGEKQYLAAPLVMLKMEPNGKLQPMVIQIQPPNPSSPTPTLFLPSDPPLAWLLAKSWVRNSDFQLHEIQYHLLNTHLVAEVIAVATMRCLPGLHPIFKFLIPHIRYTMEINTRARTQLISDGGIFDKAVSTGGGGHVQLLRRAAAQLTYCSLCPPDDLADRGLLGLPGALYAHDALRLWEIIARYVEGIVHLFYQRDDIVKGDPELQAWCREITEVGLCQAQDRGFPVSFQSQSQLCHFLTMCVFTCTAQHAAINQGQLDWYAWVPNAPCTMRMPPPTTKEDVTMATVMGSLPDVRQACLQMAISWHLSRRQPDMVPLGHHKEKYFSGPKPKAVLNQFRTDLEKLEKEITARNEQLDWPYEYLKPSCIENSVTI
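Hydroperoxide product was detected by ferrous iron/xylenol orange as the 573 to 405 nm absorbance ratio. Arachidonic acid at 40 uM (final) was turned over for 30 min at room temperature by 150 nM human 12hLO, pH 7.0 Hepes buffer, after 15 min compound preincubation.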
BAZ2B inh – BAZ2B (human) inhibition | Q9UIF8 | AlphaScreen BAZ2B-H3K14Ac peptide displacement | Potency, µM (series often up to 114 µM), hits mostly inhibitors | hit rate 4.4% among 360,000; further: nearly all actives have a fitted effect of over 60% in size
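AlphaScreen displacement: compounds (up to 110uM) incubated 30 min at room temperature with a preformed 50 nM BAZ2B/50 nM biotinylated H3K14Ac peptide complex in PBS pH 7.4 with Tween-20. Donor and acceptor beads at 10 ug/mL final added, 20 min light-protected before reading.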
JMJD2A Tudor – JMJD2A Tudor domain (human) inhibition; O75164; AlphaScreen JMJD2A-Tudor / H3K4me3 peptide binding; Potency, µM (top dose mostly 114 µM), hits mostly inhibitors; hit rate 4.4% among 390,000; AID 504339; further: nearly all actives have a fitted effect of over 50% in size
G9a inh – G9a (human) methyltransferase inhibition; Q96KQ7; hit rate 8.8% among 350,000; AID 504332; Potency, µM (titrated, usually from 102 µM), actives largely listed as inhibitors; G9a H3K9 monomethylation, AlphaScreen, 2 h; further: nearly all actives have a fitted effect of over 75% in size
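Step 1: enzyme (final 20 nM) with compound, 15 min RT. Step 2: substrate peptide 500 nM and SAM 20 uM, 2 h RT. Step 3: anti-H3K9me1 antibody and AlphaScreen beads, 10 min, then plate read.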
Hits are given with their value; ! = a repeat was not active; [ ] = dose if it differs, or a comment. Hits are enriched below; roughly 9% of the tested compounds scored in any of these assays. The call rests on the fitted dose curve; in most records, active means well fitted curve in the direction sought with a large enough effect; inconclusive means small, poorly fitted or top-dose-only effect, or another doubt; inactive means no such curve, though single readings can be large; an effect the other way counts as inactive or inconclusive.

What do the screens show for `CN(C)[C@@H]1CO[C@H](CNC(=O)c2ccncc2)[C@H]1O`?
12-LOX inh: inactive

What do the screens show for `Cc1cc(C)c2c(NC(=S)NC(=O)c3ccccc3)n[nH]c2n1`?
HP1b chromo inh: inactive; PLK1 PBD inh: inactive; 12-LOX inh: inactive; BAZ2B inh: inactive; JMJD2A Tudor: inactive; G9a inh: inactive

What do the screens show for `Fc1ccc(-c2nnc(NC3=NCCCCC3)o2)cc1`?
HP1b chromo inh: inactive; PLK1 PBD inh: inactive; 12-LOX inh: inactive; BAZ2B inh: inactive; JMJD2A Tudor: inactive; G9a inh: inactive[2.33 µM]

How did O=C(NCCc1ccccc1)C1CCN(c2ncnc3c2nc2n3CCCCC2)CC1 do in these assays?
HP1b chromo inh: inactive; 12-LOX inh: inactive; BAZ2B inh: inactive; JMJD2A Tudor: inactive; G9a inh: inactive

What do the screens show for `CC(C)COCC(CN(Cc1ccccc1)c1ccccc1)N1CCCC1` (configuration not stated)?
HP1b chromo inh: inactive; PLK1 PBD inh: inactive; 12-LOX inh: inconclusive; BAZ2B inh: inconclusive; JMJD2A Tudor: inactive; G9a inh: 10µM!

Results for COC(=O)c1ccc(OC(=O)CCS(=O)(=O)c2ccc(C)cc2)cc1 ?
HP1b chromo inh: inactive; PLK1 PBD inh: inactive; 12-LOX inh: inactive; BAZ2B inh: inactive; JMJD2A Tudor: inactive; G9a inh: 35.5µM

Results for CCc1cccc(C)c1Nc1c(-c2ccc(SC)cc2)nc2sccn12 ?
HP1b chromo inh: inconclusive; 12-LOX inh: inconclusive; BAZ2B inh: 22µM; JMJD2A Tudor: inconclusive; G9a inh: 14µM

How did CN(C)/C=C/C(=O)/C=C/c1cn(-c2ncc(C(F)(F)F)cc2Cl)c2ccccc12 do in these assays?
HP1b chromo inh: inactive; PLK1 PBD inh: inactive; 12-LOX inh: inactive; BAZ2B inh: inactive; JMJD2A Tudor: inactive; G9a inh: 10µM

What do the screens show for `CC1(C)C2([N+](=O)[O-])CN3CC1([N+](=O)[O-])CN(C2)C3c1ccc(O)c(O)c1` (configuration not stated)?
HP1b chromo inh: inactive; PLK1 PBD inh: inactive; 12-LOX inh: inconclusive; BAZ2B inh: inactive; JMJD2A Tudor: inconclusive; G9a inh: 22.4µM

Results for COc1ccc(-c2ccc3c(c2)[C@@H]2C[C@H](N(C)C(=O)C(C)(C)C)[C@H]([C@H](C)O)C(=O)N2CC3)cc1 ?
HP1b chromo inh: inactive; PLK1 PBD inh: inactive; 12-LOX inh: 11.2µM; JMJD2A Tudor: inconclusive

How did CC(=O)OCC(=O)Nc1ccc(N=Nc2ccccc2)cc1 do in these assays?
HP1b chromo inh: inactive; PLK1 PBD inh: inactive; 12-LOX inh: inactive; BAZ2B inh: inconclusive; JMJD2A Tudor: inconclusive; G9a inh: inactive

How did O=C(NCC(=O)N(c1ccccc1)C1(C(=O)NC2CCCC2)CCCCC1)c1ccccc1 do in these assays?
12-LOX inh: inactive

How did CC(c1cccs1)N(C)Cc1cccc2ccccc12 (configuration not stated) do in these assays?
12-LOX inh: inactive

What do the screens show for `COc1ccc(CNC(=O)C(C#N)c2nc3ccccc3nc2N2CCCC2)cc1` (configuration not stated)?
HP1b chromo inh: inactive; PLK1 PBD inh: inconclusive; 12-LOX inh: inactive; BAZ2B inh: inactive; JMJD2A Tudor: inactive; G9a inh: inactive

Results for Cc1cc(C)c(NC(=S)N(CCN2CCCCC2)Cc2ccco2)c(C)c1 ?
HP1b chromo inh: inactive; PLK1 PBD inh: 21.2µM; 12-LOX inh: inactive; BAZ2B inh: inactive; JMJD2A Tudor: inactive; G9a inh: inconclusive

Results for O=C1NN(c2ccc(F)c(Cl)c2)C(=O)/C1=C\c1cccc(OC(=O)c2cccs2)c1 ?
HP1b chromo inh: inconclusive; PLK1 PBD inh: 1.1µM; 12-LOX inh: inactive; BAZ2B inh: inconclusive; JMJD2A Tudor: 79µM; G9a inh: 20µM

Results for CCOc1ccc(-n2ccnc(SCC(=O)NCc3cccc(OC)c3)c2=O)cc1 ?
HP1b chromo inh: inactive; PLK1 PBD inh: inconclusive; 12-LOX inh: inactive; BAZ2B inh: inactive; JMJD2A Tudor: inactive; G9a inh: inactive

What do the screens show for `Cc1cccc(C)c1-n1c(=O)n(Cc2ccccc2)c(=O)c2[nH]cnc21`?
HP1b chromo inh: inactive; PLK1 PBD inh: inactive; 12-LOX inh: inactive; BAZ2B inh: inactive; JMJD2A Tudor: inactive; G9a inh: inactive

Results for CCn1c2ccccc2c2cc(NC(=O)c3cccc(OC)c3)ccc21 ?
HP1b chromo inh: inactive; PLK1 PBD inh: inactive; 12-LOX inh: inactive; BAZ2B inh: inactive; JMJD2A Tudor: inactive; G9a inh: inactive

Results for CCNc1ccccc(-c2ccc3ccccc3n2)c1=O ?
HP1b chromo inh: inactive; PLK1 PBD inh: inactive; 12-LOX inh: inactive; BAZ2B inh: inactive; JMJD2A Tudor: inactive; G9a inh: inactive

Results for NC(=O)COc1ccc(Nc2nnc(-c3ccc(O)cc3)c3ccccc23)cc1 ?
HP1b chromo inh: inactive; PLK1 PBD inh: inactive; 12-LOX inh: inactive; BAZ2B inh: inactive; JMJD2A Tudor: inactive; G9a inh: inactive

Results for CCCc1nn2c(=O)cc(COc3ccc(NC(=O)c4ccco4)cc3)nc2s1 ?
HP1b chromo inh: inactive; PLK1 PBD inh: 21µM; 12-LOX inh: inactive; BAZ2B inh: inactive; JMJD2A Tudor: inconclusive; G9a inh: inactive

What do the screens show for `Cc1ccc(CNc2nc3ccc(C)cc3n3cnnc23)cc1`?
HP1b chromo inh: inactive; PLK1 PBD inh: inactive; 12-LOX inh: inactive; BAZ2B inh: inactive; JMJD2A Tudor: inactive; G9a inh: 50µM

How did CCCCNC(=O)CCNS(=O)(=O)c1ccc(C)cc1 do in these assays?
HP1b chromo inh: inactive; PLK1 PBD inh: inactive; 12-LOX inh: inactive; BAZ2B inh: inactive; JMJD2A Tudor: inactive; G9a inh: inactive

Results for Cc1c(C)n(C)c2ccc(C(=O)NCc3cccs3)cc12 ?
HP1b chromo inh: inactive; PLK1 PBD inh: inactive; 12-LOX inh: inactive; BAZ2B inh: inconclusive; JMJD2A Tudor: inconclusive; G9a inh: 50µM

What do the screens show for `O=C1C(=O)N(CCCO)C(c2ccc(Br)cc2)/C1=C(\O)c1ccc(Br)cc1` (configuration not stated)?
HP1b chromo inh: inactive; PLK1 PBD inh: inactive; 12-LOX inh: 35µM; BAZ2B inh: inactive; JMJD2A Tudor: inactive; G9a inh: inconclusive

Results for Cc1cc2cc(CNC(=S)Nc3ccc(OC(F)F)cc3)ccc2[nH]1 ?
HP1b chromo inh: inactive; PLK1 PBD inh: inactive; 12-LOX inh: inconclusive; BAZ2B inh: 45µM; JMJD2A Tudor: inconclusive; G9a inh: inactive

What do the screens show for `Cc1cc(C)cc(C(=O)NC(=S)Nc2ccc(Cc3ccncc3)cc2)c1`?
HP1b chromo inh: inconclusive; PLK1 PBD inh: inactive; 12-LOX inh: 45µM; BAZ2B inh: inconclusive; JMJD2A Tudor: inconclusive; G9a inh: 22µM

Assay outcomes deposited in PubChem by National Center for Advancing Translational Sciences (NCATS).
